The supplement of paper PMC3334620
Whole data set: some 33,000 sequences, median “E-score (-0.5 to 0.5)” near -0.054, cut for the highest 2% near 0.35. The list comes from a sample in which the highest values are over-represented; it also holds similar and randomly drawn sequences.

Target: T1, Stb5 (UniProt P38699)
T1 sequence: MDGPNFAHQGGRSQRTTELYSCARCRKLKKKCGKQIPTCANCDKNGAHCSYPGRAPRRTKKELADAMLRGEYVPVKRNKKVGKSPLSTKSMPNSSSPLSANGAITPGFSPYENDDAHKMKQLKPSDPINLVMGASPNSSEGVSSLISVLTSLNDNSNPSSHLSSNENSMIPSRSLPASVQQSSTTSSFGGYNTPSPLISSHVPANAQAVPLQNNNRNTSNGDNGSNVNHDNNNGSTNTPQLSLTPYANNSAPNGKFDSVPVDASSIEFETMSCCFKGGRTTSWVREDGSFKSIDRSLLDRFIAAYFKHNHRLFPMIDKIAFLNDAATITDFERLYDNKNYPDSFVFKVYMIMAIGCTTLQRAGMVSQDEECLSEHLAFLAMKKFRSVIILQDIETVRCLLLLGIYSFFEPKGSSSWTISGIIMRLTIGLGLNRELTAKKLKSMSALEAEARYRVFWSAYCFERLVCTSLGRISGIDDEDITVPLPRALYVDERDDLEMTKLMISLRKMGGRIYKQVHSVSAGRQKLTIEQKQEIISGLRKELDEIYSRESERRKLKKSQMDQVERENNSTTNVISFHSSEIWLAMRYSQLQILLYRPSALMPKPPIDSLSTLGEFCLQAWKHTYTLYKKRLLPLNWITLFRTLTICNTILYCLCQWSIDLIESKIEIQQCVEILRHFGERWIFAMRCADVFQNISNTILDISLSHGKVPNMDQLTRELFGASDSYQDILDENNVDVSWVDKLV
Test: PBM E-score (8-mer binding enrichment) (E-score (-0.5 to 0.5)); higher = stronger / more preferred TF binding
Conditions: protein concentration: 200 nM; construct: GST-full length
Summary of the method: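 Each ungapped eight-base word and its reverse complement, pooled, received an E-score from the Universal PBM Analysis Suite. Underlying scans, normalised with masliner, recorded fluorescent anti-GST bound to GST-tagged yeast transcription factors. These were applied at about 100-200 nM to universal all-10-mer Agilent arrays double-stranded by primer extension.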

| Sequence | PBM E-score |
| --- | --- |
| GTATGGTA | -0.168 |
| CTTTTTAC | 0.145 |
| CGCTTCCG | 0.208 |
| GGGGCATA | 0.083 |
| ACGTCGGA | 0.264 |
| AGCTCCGC | 0.406 |
| AGGCCGTG | 0.212 |
| ACTACCGG | 0.279 |
| CACCGGAG | 0.379 |
| ATTATACA | 0.0217 |
| AACAGTTG | -0.0985 |
| GGCTCGAC | -0.113 |
| CTTACCGC | 0.193 |
| CCGCGCCG | 0.288 |
| AGCGGAAC | 0.295 |
| GGCCGCCA | 0.141 |
| AGATAGAC | -0.0476 |
| GGCGGAGA | 0.388 |
| GGGAATAC | 0.302 |
| CAAAATCG | -0.0979 |
| ATGTCCCC | 0.224 |
| AATACTGC | -0.0596 |
| CCGCCGAG | 0.28 |
| AGGAATAT | -0.0199 |
| AACCGGAC | 0.28 |

| Sequence | PBM E-score |
| --- | --- |
| GCCCGCCC | 0.271 |
| TAGAAAAA | -0.116 |
| ACCCCTAC | -0.171 |
| CTTTTTGA | -0.162 |
| CTTTAGCA | 0.133 |
| CAACCCGG | 0.0495 |
| AAGGCGCT | 0.109 |
| TCCCGACA | 0.291 |
| ACGGGCCT | 0.376 |
| CGGTAACC | 0.165 |
| TAGACCAA | -0.239 |
| CGGACTGA | 0.359 |
| CTAATCAC | 0.189 |
| CCCCGCTA | 0.399 |
| ATAGTACC | 0.359 |
| ATACCTAG | -0.233 |
| ATACCGTA | 0.259 |
| CGGTCGTC | 0.0319 |
| CCTCTGAG | -0.141 |
| CTTACCGA | 0.0867 |
| CAACAATG | -0.0552 |
| AGCTCCTG | -0.18 |
| AGCGGGCC | 0.23 |
| GATCTACC | -0.0916 |
| ACTCCGCT | 0.392 |

| Sequence | PBM E-score |
| --- | --- |
| ACCACCCT | -0.168 |
| CTTCCCGA | 0.0298 |
| CCTATGCA | -0.158 |
| ATTCCCGA | 0.379 |
| AACGGTGG | 0.245 |
| AGGCCCTA | -0.0592 |
| GAGTCGGA | 0.307 |
| AGGCGCGA | -0.00867 |
| GGGACCGA | 0.257 |
| AAGTTCTG | -0.231 |
| ATTATCCA | -0.0234 |
| TATACCGA | 0.26 |
| AACCTCCC | -0.0946 |
| ACTGCGAC | 0.202 |
| AGCTCCCG | -0.0713 |
| GCAGTTGA | -0.177 |
| AGGCAGTA | -0.205 |
| GATCTAAC | -0.143 |
| CGGTGCGA | 0.384 |
| AAGTACCG | 0.441 |
| CACCAACG | 0.0702 |
| ATAATCCA | -0.0209 |
| GCAGACGC | -0.0745 |
| GACACCCC | 0.014 |
| ATGTGCTC | -0.151 |

| Sequence | PBM E-score |
| --- | --- |
| CTGTTCGC | -0.0755 |
| ACCCGACG | 0.287 |
| CGGATGTA | 0.381 |
| CGCTTACG | 0.123 |
| GTCCCCGA | 0.185 |
| CCCGGACA | 0.315 |
| GGGGTGCA | 0.0203 |
| TAAATCGA | -0.267 |
| ATCGCCTG | -0.215 |
| AGTCTTAC | -0.185 |
| CCCGCGCG | 0.342 |
| CCCCGCCC | 0.43 |
| CGGGGCTA | 0.454 |
| AGCTATTC | -0.0735 |
| TGAGTTAA | -0.155 |
| GGAGTTAC | 0.365 |
| CTAACGCC | 0.316 |
| GGCCGGAC | 0.331 |
| AAGAATAA | 0.0987 |
| TCCACCAA | -0.103 |
| GGATAGGA | -0.00719 |
| ATTGCCGG | 0.408 |
| CTCCACAG | -0.313 |
| AATGCTGT | -0.0756 |
| GACCGCTA | 0.359 |

| Sequence | PBM E-score |
| --- | --- |
| TCACTCGA | -0.204 |
| ATCGGGCC | 0.297 |
| ATTACCGC | 0.419 |
| AGCCGATC | 0.0924 |
| CCCCGCAC | 0.236 |
| AGGGAGTA | -0.109 |
| AGGTGCGA | 0.0754 |
| CTAACACC | 0.401 |
| CCCTCGAA | -0.222 |
| ACACTATG | -0.13 |
| AGCCGATA | 0.0102 |
| ACCACCAG | -0.148 |
| AAAGCGGA | 0.352 |
| AACTCCGC | 0.438 |
| ACCCGATC | 0.19 |
| GAAGTTCC | 0.0956 |
| ACGGTGCT | 0.409 |
| GCCTAGGC | -0.0482 |
| ATACCGTC | 0.357 |
| CTGACTTC | 0.00183 |
| CCGGCGGC | 0.327 |
| CTGTCCGC | 0.129 |
| CGCTAAGC | 0.0898 |
| CGGTGTCA | 0.471 |
| CACCGCCA | 0.408 |

| Sequence | PBM E-score |
| --- | --- |
| CGGCCATC | 0.157 |
| ATAACCCC | 0.412 |
| AGCATCGG | 0.214 |
| CGGCGGGA | 0.347 |
| TCGTTAGA | -0.147 |
| CCGTTACC | 0.19 |
| AGGGGGAC | -0.248 |
| CCAAGAGG | -0.138 |
| ATTATTGG | 0.0592 |
| CCCGTCGC | 0.25 |
| ATCTGGTC | -0.153 |
| ATGACCGC | 0.381 |
| ACGCCGTC | 0.405 |
| CGCGGCGC | 0.318 |
| AATTCCCG | 0.363 |
| CAGGCATG | -0.111 |
| GCTCTGAA | -0.166 |
| GCAAGCCC | 0.117 |
| CGACCTAA | 0.017 |
| ATCGCCGC | 0.385 |
| AGGCCGAT | 0.295 |
| ATGCCGCG | 0.319 |
| ACCGCCGT | 0.38 |
| AAAGTCCG | 0.466 |
| AGGCACCA | -0.0686 |

| Sequence | PBM E-score |
| --- | --- |
| GGTGTAAC | 0.381 |
| ACGGTACG | 0.214 |
| CGCCGCGC | 0.368 |
| AAGGATCT | -0.117 |
| CATGCCGC | 0.312 |
| AGCCCCCC | -0.282 |
| CGCCGCCG | 0.369 |
| CACACATC | -0.15 |
| TACATATA | 0.0481 |
| AAGTCCGT | 0.454 |
| GCCGCCGC | 0.391 |
| CCGACAAA | 0.353 |
| AGGGGATA | 0.0586 |
| AAAGGTTG | -0.192 |
| CGGCGCCA | 0.377 |
| CGACCCGC | 0.198 |
| GAATAAGA | 0.0303 |
| GTTCGATA | -0.036 |
| CTCCCCGA | 0.225 |
| CGGTGTAG | 0.323 |
| AACGGGTA | 0.102 |
| AGCACCGA | 0.476 |
